CYP2C19 act: human CYP2C19 activators, primary screen, biochemical, luminescence. activation factor at 5 µM. recombinant CYP2C19, luciferin-H EGE luminescence; hits give high values; 0 = fully inhibited enzyme, 1 = untreated enzyme. Cytochrome P450 2C19 (Homo sapiens), P33261. 96,000 tested, under 10 active;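 active = activation factor of at least 2 at 5 µM in the primary screen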
CYP2C9 inhib: blockers of cytochrome P450 2C9 activity – biochemical, luminescence, ADME assay, primary screen; CYP2C9 Supersomes, luciferin-H conversion; P11712; AID 777, 2007; inhibition, % at 5 µM; 20% of 96,000 active;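 active = blocking of liver enzyme CYP2C9 beyond about 50% at 5 µM, limit read from the data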
CYP2C19 inh: blockers of cytochrome P450 2C19 activity – biochemical, luminescence, ADME assay, primary screen; P33261; CYP2C19 Supersomes, luciferin-H EGE luminescence, 30 min; inhibition, % at 5 µM; 21% of 96,000 active; AID 778, 2007;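 active = CYP2C19 inhibition above a set limit at 5 µM in the primary screen, cut at about 50% in these data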
PLAP activator: PLAP enzyme activators, biochemical, luminescence, HTS; Alkaline phosphatase, placental type (Homo sapiens), P05187; purified PLAP enzyme, luminescent substrate read-out; hits give high values; activation fold at 20 µM; 1.2% of 96,000 active; AID 696, 2007; in the data active = activation fold above about 2
Target sequence (P05187 whole entry, looked up): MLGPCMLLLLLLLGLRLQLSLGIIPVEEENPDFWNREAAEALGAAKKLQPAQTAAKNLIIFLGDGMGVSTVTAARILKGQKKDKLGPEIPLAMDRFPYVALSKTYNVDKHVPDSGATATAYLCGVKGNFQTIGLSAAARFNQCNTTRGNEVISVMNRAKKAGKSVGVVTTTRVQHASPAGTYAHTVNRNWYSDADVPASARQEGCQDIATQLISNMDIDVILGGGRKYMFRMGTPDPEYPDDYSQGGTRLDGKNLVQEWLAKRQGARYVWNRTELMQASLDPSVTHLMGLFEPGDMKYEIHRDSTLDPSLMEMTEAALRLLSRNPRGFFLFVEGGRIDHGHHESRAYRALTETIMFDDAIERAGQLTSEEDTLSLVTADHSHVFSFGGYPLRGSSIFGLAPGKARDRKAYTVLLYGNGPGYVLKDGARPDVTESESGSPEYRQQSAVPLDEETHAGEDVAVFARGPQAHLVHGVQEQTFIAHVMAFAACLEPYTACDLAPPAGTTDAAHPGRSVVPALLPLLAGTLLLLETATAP
CYP2C9 activ: human CYP2C9 activators, primary screen, biochemical, luminescence; 1.4% of 96,000 active; recombinant CYP2C9, luciferin-H conversion; hits give high values; factor 1 = untreated enzyme, 0 = blocked; Cytochrome P450 2C9 (Homo sapiens), P11712; activation factor at 5 µM;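 active = activation factor of 2 or more for CYP2C9 at a 5 µM dose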
Numbers stand for hits; – = inactive; · = no result given. This is a sample that favours compounds with a hit; in the whole collection about 31% have one here.

SMILES | CYP2C19 act | CYP2C9 inhib | CYP2C19 inh | PLAP activator | CYP2C9 activ
CCOC(=O)N1CCN(Cc2nc3c(c(=O)n(C)c(=O)n3C)n2CCCc2ccccc2)CC1 | – | 70 | – | – | –
CCOC(=O)c1[nH]c2ccccc2c1CCCN1C(=O)c2ccccc2C1=O | – | 85.9 | 78.7 | – | –
Cc1ccc(-c2nnc(N3CCOCC3)c3ccccc23)cc1S(=O)(=O)NCC1CCCO1 (stereo unspecified) | – | 71.3 | – | – | –
c1ccc(-c2cc(-c3nn4c(-c5ccco5)nnc4s3)c3ccccc3n2)cc1 | – | 77 | – | – | –
Cn1c(=O)cc(-c2ccccc2)c2ccccc21 | – | 96.1 | 87.3 | – | –
Cc1[nH]c2ccccc2c1CCC(N)=O | – | – | 53 | – | 3.1
Cc1ccc(S(=O)(=O)c2c(C)nn(C(C)(C)C)c2OC(=O)c2ccco2)cc1 | – | 86 | 99 | – | –
O=C(Oc1cccc(NC(=O)c2ccccc2Cl)c1)c1ccc([N+](=O)[O-])cc1 | – | – | – | – | –
COCCCNC(=O)CCCn1c(=O)c2ccccc2n(CC(=O)Nc2c(C)cccc2C)c1=O | – | – | – | – | –
O=C(COc1ccccc1)N1CCN(S(=O)(=O)Cc2ccccc2)CC1 | – | – | – | – | –
CCCn1c(=O)c2ccccc2n2c(SCC(=O)c3cc(C)n(CCOC)c3C)nnc12 | – | – | – | – | –
CCSc1nc2c(cnn2-c2ccc(C)cc2)c(=O)[nH]1 | – | – | – | – | –
COc1ccc(CC/C(=N\O)C2(O)CCCCC2)cc1 | – | 70 | 58 | – | –
Cc1ccn2cc(CCNS(=O)(=O)c3ccc4c(c3)OCCO4)nc2c1 | – | – | 79 | – | –
Cc1ccc(C(=O)N(c2c(C)n(C)n(-c3ccccc3)c2=O)C(C)C)cc1 | – | – | – | – | –
O=C(NC1CCCCCCC1)C1CCC(CNc2c(N3CCCC3)c(=O)c2=O)CC1 (stereo unspecified) | – | – | – | – | –
CC(C)c1nnc(NC(=O)CCC(=O)NCc2ccco2)s1 | – | – | – | – | –
Cc1ccc(NC(=O)/C(=C\c2cccc(Br)c2)NC(=O)c2ccco2)cc1 | – | – | – | – | –
Cc1ccc(-c2cc(C(=O)N/N=C/c3c(C)nn(C)c3C)c3ccccc3n2)cc1C | – | 96.9 | 81.0 | – | –
Cc1ccc(S(=O)(=O)N2CCC(C(=O)NCc3ccncc3)CC2)cc1 | – | 99 | 84 | – | –
Oc1ccc(-c2cccc(-c3ccc(O)cc3)n2)cc1 | – | 61 | – | – | –
CCOc1ccc(-c2cc(C(=O)N3CCN(c4ccccn4)CC3)c3ccccc3n2)cc1 | – | – | – | – | –
CCOC(=O)CSc1nc2c(c(=O)n(C)c(=O)n2C)n1CCCc1ccccc1 | – | 73 | 57 | – | –
C=CCOCCN1C(=O)C2C(c3ccccc3)C=CC(c3ccccc3)C2C1=O (stereo unspecified) | – | – | 66 | – | –
Cc1cc(-n2c(SCCC#N)nnc2-c2cccnc2)ccc1Cl | – | – | – | – | –
SMILES | CYP2C19 act | CYP2C9 inhib | CYP2C19 inh | PLAP activator | CYP2C9 activ
N#CC(C(=O)NC1CCCCC1)c1nc2ccccc2nc1N1CCOCC1 (stereo unspecified) | – | – | – | – | –
CCCCNc1c(N2CCN(C(=O)OCC)CC2)c(=O)c1=O | – | – | – | – | –
Cc1ccc(C)c(SCC(=O)OCC(=O)c2ccco2)c1 | – | – | – | – | –
N#Cc1ccsc1NC(=O)COc1ccc(-c2nnco2)cc1 | – | 95 | 78 | – | –
O=C(CN1C(=O)C2CC=C(Cl)CC2C1=O)Nc1ccc(C(=O)O)cc1 (stereo unspecified) | – | – | – | – | –
CN(C)c1ccc(CNC2CC(C)(C)NC(C)(C)C2)cc1 | – | – | – | – | –
CC1CCC/C(=N\NC(=O)COc2ccc(Cl)cc2Cl)C1 (stereo unspecified) | – | – | 80 | – | –
CCOC(=O)C1C(=O)NC(c2ccccc2)=NC1c1ccc(Cl)cc1 (stereo unspecified) | – | – | 57 | – | –
CCn1c(SCC(=O)Nc2ccc(C(C)=O)cc2)nc2ccccc21 | – | – | – | – | –
c1ccc(N2CCN(c3ncnc4sc5c(c34)CCC5)CC2)cc1 | – | 72 | 75 | – | –
CC1CN(C2CCN(C(=O)c3ccccc3)CC2)CC(C)O1 (stereo unspecified) | – | – | – | – | –
Cc1ccc(C)n1/N=C1/NC(=O)CS1 | – | – | – | – | –
COc1ccccc1-n1cnc2cc(NC(=O)c3ccco3)ccc21 | – | – | 65 | – | –
COc1ccccc1CNC(=O)c1ccccc1OC | – | – | 77 | – | 3.8
CCSc1nc2c(sc3nc(C)cc(C)c32)c(=O)[nH]1 | – | 58 | – | – | –
N#C/C(=C\c1cccc(Cl)c1)c1n[nH]c(Cn2cncn2)n1 | – | 51.5 | – | – | –
CC(C)OCCCNC(=O)C(C)Oc1ccccc1 (stereo unspecified) | – | – | – | – | –
COc1ccc(C(=O)Nn2cnc3ccccc3c2=O)c(OC)c1 | – | – | – | – | –
CCCOc1cccc(CN2CCCCC2c2cccnc2)c1 (stereo unspecified) | – | 83.2 | 91.6 | – | –
O=C(O)CC(=O)Nc1ccccc1C(=O)O | – | – | – | – | –
COC(=O)c1scc(C)c1N/N=C(\C)c1ccc(F)cc1F | – | – | – | – | –
CCn1ccc(C(=O)Nc2ccc(S(=O)(=O)Nc3ccccc3OC)cc2)n1 | – | 81.6 | 80.7 | – | –
Cc1cccc(NC(=O)C23CCC(C)(C2Br)C3(C)C)c1 (stereo unspecified) | – | – | – | – | –
O=C(O)CN(c1ccc(F)cc1)S(=O)(=O)c1ccc2c(c1)OCCO2 | – | – | – | – | –
S=C(Nc1ccc2snnc2c1)N1CCN(c2ccccn2)CC1 | – | – | – | – | –
Cc1ccc(C)c(SCC(=O)NCc2ccco2)c1 | – | – | – | – | –
CN(C(=O)CSc1nnc2ccccn12)C1CCS(=O)(=O)C1 (stereo unspecified) | – | – | – | – | –
CCc1cc(-c2[nH]ncc2-c2ccc3c(c2)OCO3)c(O)cc1O | – | 98.6 | 99.6 | 2.5 | –
O=C(O)CCC(=O)NNC(=O)CCCOc1ccc(Cl)cc1Cl | – | – | – | – | –

Screening data as filed in PubChem BioAssay.
